Measured values reported in PubChem BioAssay AID463173 (ICCB-Longwood Screening Facility, Harvard Medical School, 2010).
The whole screen tested about 52,000 compounds, of which about 4,300 (8.3%) were called active. Cut-off read from the data, not from the text of the source: active = survival mostly below about 52% (no sharp cut-off); inactive = mostly above about 56%. For the sample, actives were picked, then their nearest neighbours and some compounds at random.

Tested on: DeltatarO mutant
Experiment: S. aureus survival, RN4220 and DeltatarO strains – OD600, teichoic acid synthesis inhibitors, primary screen (AID 463173)
Conditions: S. aureus RN4220 wild type/DeltatarO growth, OD600, 18 h, stronger effect = lower value, screened at 18.75 µg/mL (by protocol)

| SMILES | survival |
| --- | --- |
| CC(Sc1nccn1C)C(=O)Nc1ccccc1C#N (stereo not drawn) | 85% (inactive) |
| O=[N+]([O-])c1cc(-c2nc(-c3ccccn3)no2)ccc1NCc1ccccc1 | 39% (active) |
| CCOc1ccc(CCNC(=O)CCCn2c(=O)c3cccn3c3ccccc32)cc1 | 72% (inactive) |
| CCN(c1ccc(C)cc1C)S(=O)(=O)c1nnc(NC(=O)c2ccccc2OC)s1 | 55% (inactive) |
| Cc1ccc(S(=O)(=O)c2cn(C)c3cc(N4CCCC4)c(F)cc3c2=O)c(C)c1 | 67% (inactive) |
| CC1(C)CC(=O)c2cc(C(=O)NC(C)(C)C)c(=O)n(-c3ccccc3)c2C1 | 39% (active) |
| Cc1cc(C)c(NC(=O)Cn2cnc3c(oc4ccccc43)c2=O)c(C)c1 | 69% (inactive) |
| CCOc1ccc(CCNC(=O)c2sc3ncccc3c2-n2c(C)ccc2C)cc1 | 106% (inactive) |
| Cc1oc(C(C)(C)C)cc1C(=O)NCCO | 77% (inactive) |
| CCOC(=O)c1[nH]c2ccccc2c1NC(=O)c1ccc(OCC)cc1 | 75% (inactive) |
| CCn1c(=O)cc(SCC(=O)NCc2ccc(C)cc2)c2ccccc21 | 84% (inactive) |
| NC(=O)CSc1nc(-c2ccccc2)nc2c1CCCC2 | 88% (inactive) |
| CC(C)(C)NS(=O)(=O)c1ccc2oc3ccc(S(=O)(=O)NC(C)(C)C)cc3c2c1 | 86% (inactive) |
| CCOc1ccc(CN(C(=O)c2cc(=O)c3cc(Cl)ccc3o2)C2CCS(=O)(=O)C2)cc1 (stereo not drawn) | 104% (inactive) |
| Cc1ccc(C)c(N2CCN(C(=O)c3ccc(NC(=O)c4nsc5ccccc45)cc3)CC2)c1 | 67% (inactive) |
| CC1CCN(C(=O)c2cnn(-c3cccc(Cl)c3)c2C2CCN(C(=O)OC(C)(C)C)CC2)CC1 | 78% (inactive) |
| COc1ccccc1N1CCN(C(=O)c2ccc(Nc3nc4ccccc4n4nnnc34)cc2)CC1 | 59% (inactive) |
| COc1ccc(CCn2c3c(c(=O)[nH]c2=O)C(NC(=O)c2ccccc2OC)(C(F)(F)F)C(=O)N3)cc1OC (stereo not drawn) | 81% (inactive) |
| Cc1cc(NS(=O)(=O)c2ccc(NC(=O)COc3ccc(Br)cc3C)cc2)no1 | 32% (active) |
| CC(=O)N1CCN(C(=O)C(=O)Nc2c3c(nn2-c2ccc(Cl)cc2)CSC3)CC1 | -1% (active) |
| COc1cc2c(cc1OC)C(COc1cc(C)cc(C)c1)N(C(=O)c1ccc(S(=O)(=O)N3CCCC3)cc1)CC2 (stereo not drawn) | 73% (inactive) |
| CC1C(=O)OC(c2ccccc2)C(C)(C)C1=O (stereo not drawn) | 94% (inactive) |
| CNC(=O)C1c2ccccc2Oc2ccccc21 | 91% (inactive) |
| CCOc1ccc(C(=O)NCCc2csc(-c3cccnc3)n2)cc1 | 81% (inactive) |

| SMILES | survival |
| --- | --- |
| CCOc1ccc(N(C)C(=O)c2oc(=O)c3ccccc3c2-c2ccccc2)cc1 | 55% (inactive) |
| Cc1cc(C)c2oc(C(=O)Nc3nc4ccc(Cl)cc4s3)cc(=O)c2c1 | 61% (inactive) |
| C=C(C)c1cccc(C(C)(C)NC(=O)N(C)C2CCN(C)CC2)c1 | 82% (inactive) |
| Cc1ccccc1OCCSc1nc2ccc(NC(=O)c3ccccc3)cc2s1 | 57% (inactive) |
| COc1ccc(-n2c(C)nnc2SCc2nc(-c3ccc(OC)c(OC)c3)no2)cc1 | 71% (inactive) |
| CC(=O)Nc1nonc1-c1nnc(SCc2ccccc2Cl)n1C | 42% (active) |
| Cc1cccc(-c2nc3c4ccccc4nc(NCc4ccc(Cl)cc4)n3n2)c1 | 44% (active) |
| COc1ccc2c(c1)c1c(c(=O)n(Cc3ccccc3)c(=O)n1CC(=O)Nc1ccc(C)cc1C)n2C | -2% (active) |
| CC(CN)(NS(=O)(=O)c1ccccc1)c1ccccc1 (stereo not drawn) | 84% (inactive) |
| O=C(CCc1ccccc1)NC1CC(=O)N(c2ccccc2)C1 (stereo not drawn) | 94% (inactive) |
| CCc1nn(CCCC(=O)NCc2cc(Br)ccc2OC)c(=O)c2cc3occc3n12 | 46% (active) |
| COc1ccccc1-c1nc2cc(NC(=O)c3ccccc3Cl)ccc2o1 | 61% (inactive) |
| O=C(NCCc1ccccc1)C(=O)NCC(c1cccnc1)N1CCN(c2ccccc2)CC1 (stereo not drawn) | 51% (inactive) |
| CC(=O)Nc1ccc(C(=O)NCCN2CCOCC2)cc1 | 96% (inactive) |
| CCc1ccccc1NC(=O)CCS(=O)(=O)c1cccc2nonc12 | 74% (inactive) |
| O=C(CSc1nc2c([nH]c3ccccc32)c(=O)n1-c1ccc(F)cc1)NCc1ccco1 | 81% (inactive) |
| COc1ccc(-c2noc(-c3ccc(N4CCCCC4)c([N+](=O)[O-])c3)n2)cc1 | 37% (active) |
| Cc1cccc(C(=O)Nc2ccc(OCc3cc(=O)n4ccsc4n3)cc2)c1 | 101% (inactive) |
| N#CC1=C2SCN(C3CCCCC3)CN2C(=O)CC1c1ccc(Cl)cc1 (stereo not drawn) | 91% (inactive) |
| Cc1ccc(-c2noc(-c3ccccc3OCC(=O)Nc3ccccc3[N+](=O)[O-])n2)cc1 | 60% (inactive) |
| COc1cccc(NC(=O)Cn2cnc3c(nc4n3CCCCC4)c2=O)c1 | 76% (inactive) |
| COC(=O)c1cc(-c2ccc(Cl)cc2)c2c(=O)[nH]c(=O)n(C)c2n1 | 92% (inactive) |
| CCOc1ccccc1N(C)C(=O)NCc1noc2ccccc12 | 108% (inactive) |
| COC(=O)c1ccc(NC(=O)c2cccc3c2C(=O)N(C2CCCCC2)C3)cc1 | 80% (inactive) |
